Results filed as inconclusive are left out. Where a call stands in place of a potency, no number is given. The source made the active and inactive calls. Calls come from the whole dose curve.
These compounds were tested against Acetylcholinesterase (Homo sapiens) (UniProt P22303) (assay: Acetylcholinesterase (AChE) small molecule antagonists: fluorescence cell-based qHTS assay (AID 1347398; note: nearly all actives have a fitted effect of over 50% in size)). Details: SH-SY5Y cells; Potency: AChE activity; outcome: AChE activity; series mostly up to 115 µM.
Acetylcholinesterase (Homo sapiens), sequence (P22303 whole entry, looked up): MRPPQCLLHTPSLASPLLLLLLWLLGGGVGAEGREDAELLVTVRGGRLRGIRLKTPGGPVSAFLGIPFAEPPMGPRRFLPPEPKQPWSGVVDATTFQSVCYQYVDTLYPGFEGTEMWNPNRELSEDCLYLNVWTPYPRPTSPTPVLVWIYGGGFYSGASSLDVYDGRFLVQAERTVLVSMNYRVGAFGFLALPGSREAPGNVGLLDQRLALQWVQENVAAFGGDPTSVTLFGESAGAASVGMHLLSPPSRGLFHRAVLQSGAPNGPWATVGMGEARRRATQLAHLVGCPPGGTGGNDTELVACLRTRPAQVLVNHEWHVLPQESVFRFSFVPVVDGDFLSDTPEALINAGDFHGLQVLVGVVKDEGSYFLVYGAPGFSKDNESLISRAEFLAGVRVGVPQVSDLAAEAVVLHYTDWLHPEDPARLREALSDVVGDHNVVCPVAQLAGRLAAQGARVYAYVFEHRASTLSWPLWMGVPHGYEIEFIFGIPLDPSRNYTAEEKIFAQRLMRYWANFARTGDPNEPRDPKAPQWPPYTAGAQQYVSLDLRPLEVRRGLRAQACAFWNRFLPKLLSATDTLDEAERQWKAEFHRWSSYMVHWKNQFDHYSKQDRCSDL
Method in brief: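 Using neuroblastoma SH-SY5Y cells as the enzyme source, test chemicals are preincubated 30 min at 37 C; AChE-driven acetylthiocholine cleavage is then quantified by thiocholine-dependent Thiolite Green fluorescence after 40 min at room temperature.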
`OCCCC1CCCCC1` was tested, and the Potency was “inactive”.
`NCC1CCCC(CN)C1` (centres undefined) was tested, and the Potency was “inactive”.
In the case of `COc1cc(C(C)C)ccc1C`, the activity change, negative = inhibition is reported as 2.94% [at 23.8 µM] (inactive).
In the case of `O=C(O)c1cc(=O)c2ccccc2o1`, the Potency is reported as “inactive”.
`CCC(=O)C(=O)CC` was tested, and the Potency was “inactive”.
In the case of `c1csc(SSc2cccs2)c1`, the Potency is reported as “inactive”.
For `CC(C)(C)c1cc(C=O)cc(C(C)(C)C)c1O`, the Potency was “inactive”.
With `Clc1cc(Cl)c(Cl)nc1Cl` the Potency was “inactive”.
In the case of `COc1cc(N)ccc1C`, the Potency is reported as “inactive”.
With `Cc1cc(CC(=O)O)c(C)n1-c1ccc(Cl)cc1` the Potency was “inactive”.
`CCCCCCCCCOC(=O)c1ccccc1C(=O)OCCCCCCCCC` was tested, and the Potency was “inactive”.
In the case of `COc1cc(C=C2CCC/C(=C\c3ccc(O)c(OC)c3)C2=O)ccc1O`, the Potency is reported as “inactive”.
With `CN(C)C(=O)Nc1ccc(Oc2ccc(Cl)cc2)cc1` the Potency was “inactive”.
With `CCCCC(=O)O[C@]1(C(=O)CO)[C@H](C)C[C@H]2[C@@H]3CCC4=CC(=O)C=C[C@]4(C)[C@@]3(F)[C@@H](O)C[C@@]21C` the Potency was “inactive”.
For `NC(=O)c1ccncc1`, the Potency was “inactive”.
With `CC(=O)N[C@@H](CCC(=O)O)C(=O)O` the Potency was “inactive”.
With `CO[Si](CCCCl)(OC)OC` the Potency was “inactive”.
For `OC(C#CCN1CCCC1)(c1ccccc1)c1ccccc1`, the Potency was “inactive”.
`C=C(C)CCCC` was tested, and the Potency was “inactive”.
`O=CNc1ccccc1` was tested, and the Potency was “inactive”.
In the case of `O=S(=O)(O)c1cc(I)c(O)c2ncccc12`, the Potency is reported as “inactive”.
In the case of `O=C(Nc1ccc(Oc2ccc(Cl)cc2)c(Cl)c1)c1cc(I)cc(I)c1O`, the Potency is reported as “inactive”.
In the case of `CCN(CC)CC(=O)OCC(=O)[C@@]1(O)CC[C@H]2[C@@H]3CCC4=CC(=O)CC[C@]4(C)[C@H]3[C@@H](O)C[C@@]21C`, the Potency is reported as “inactive”.
For `CC(C)(C)OC(=O)c1ccccc1C(=O)O`, the Potency was “inactive”.
For `O=c1cccccc1O`, the Potency was “inactive”.
`CCO[Si](CCC1CCC2OC2C1)(OCC)OCC` (centres undefined) was tested, and the Potency was “inactive”.
`C=C(C)C(=O)NCCCN(C)C` was tested, and the Potency was “inactive”.
`COC(=O)C1=C(C)NC(C)=C(C(=O)OC(C)(C)CN(C)CCC(c2ccccc2)c2ccccc2)C1c1cccc([N+](=O)[O-])c1` (centres undefined) was tested, and the Potency was “inactive”.
`CC1COc2c(N3CCN(C)CC3)c(F)cc3c(=O)c(C(=O)O)cn1c23` (centres undefined) was tested, and the Potency was “inactive”.
With `Oc1cccc2c(O)cccc12` the Potency was “inactive”.
In the case of `O=C1CC[C@@H](C(=O)O)N1`, the Potency is reported as “inactive”.
`CC(=O)NO` was tested, and the Potency was “inactive”.
With `O=S(=O)(O)c1ccc(Nc2nc(Nc3ccc(/C=C/c4ccc(Nc5nc(Nc6ccc(S(=O)(=O)O)cc6)nc(N(CCO)CCO)n5)cc4S(=O)(=O)O)c(S(=O)(=O)O)c3)nc(N(CCO)CCO)n2)cc1` the Potency was “inactive”.
With `CCCCOC(=O)/C=C\C(=O)OCCCC` the Potency was “inactive”.
With `Cc1ccc(=O)n(-c2ccccc2)c1` the Potency was “inactive”.
With `CCCCCCCC/C=C\CCCCCCCC(=O)N(C)CC(=O)O` the Potency was “inactive”.
With `CNCCCC1c2ccccc2C=Cc2ccccc21` the outcome was “inactive”.
With `Cc1ccc(O)cn1` the Potency was “inactive”.
In the case of `O=C(O)CNC(=O)c1ccccc1I`, the Potency is reported as “inactive”.

Source: PubChem BioAssay (Tox21)
